16 compounds from PubChem BioAssay (Tox21) can be followed below.

Assay [1] can be described thus: Caspase-3/7 induction in CHO-K1 cells by small molecules, qHTS assay (AID 1346980). Also: nearly all actives have a fitted effect of over 15% in size. Also: potency is read from the fitted curve at half-maximal effect. A digest of the protocol:
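Wild-type CHO-K1 cells exposed to compounds for 17hr at 37 C, 5% CO2. Caspase-3/7 activity then measured by Caspase-Glo 3/7 luminescence after 30min at room temperature.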

In assay [2] the target is Nuclear receptor subfamily 1 group I member 2 (Homo sapiens) (UniProt O75469). As to the kind of experiment: Human pregnane X receptor (PXR) small molecule agonists, qHTS assay (AID 1346982). Also: nearly all actives have a fitted effect of over 35% in size. Also: potency is read from the fitted curve at half-maximal effect. The method, boiled down:
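HepG2 PXR-Luc reporter line, 5% charcoal-stripped FBS; 5 hr pre-incubation, compound (DMSO) 24 hr at 37 C/5% CO2; ONE-Glo 30 min RT; luminescence read-out.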

Assay [3] deals with Nuclear receptor subfamily 1 group I member 2 (Rattus norvegicus) (UniProt Q9R1A7). As to the kind of experiment: Rat pregnane X receptor (rPXR) activation by small molecules, qHTS assay (AID 1346983). Also: nearly all actives have a fitted effect of over 20% in size. Also: potency is read from the fitted curve at half-maximal effect. Particulars: rPXR luciferase reporter cells, One-Glo luminescence, 24 h; max activation: stronger effect = higher value. A digest of the protocol: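 Cell-based rPXR activation assay: rPXR cells, 2,000 per well, rested 5hr at 37 C, then exposed to compounds in DMSO for 24 hr at 37 C. Luciferase activity read by One-Glo luminescence after 30 min at room temperature.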
Sequence of Nuclear receptor subfamily 1 group I member 2 (Rattus norvegicus) (Q9R1A7 whole entry, looked up): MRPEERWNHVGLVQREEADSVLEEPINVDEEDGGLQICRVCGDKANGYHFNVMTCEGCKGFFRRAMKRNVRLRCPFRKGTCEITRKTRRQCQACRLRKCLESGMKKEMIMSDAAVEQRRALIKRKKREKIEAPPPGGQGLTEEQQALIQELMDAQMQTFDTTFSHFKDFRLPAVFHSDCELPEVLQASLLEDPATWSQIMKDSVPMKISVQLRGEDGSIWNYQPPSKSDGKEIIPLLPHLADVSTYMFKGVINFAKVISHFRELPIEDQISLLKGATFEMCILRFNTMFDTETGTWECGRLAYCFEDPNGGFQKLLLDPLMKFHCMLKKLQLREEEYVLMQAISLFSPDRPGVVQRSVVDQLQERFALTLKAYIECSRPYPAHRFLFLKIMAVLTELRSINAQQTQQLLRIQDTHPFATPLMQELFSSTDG

The target of assay [4] is Nuclear receptor subfamily 1 group I member 2 (Homo sapiens) (UniProt O75469). As to the kind of experiment: CYP3A4 induction through human pregnane X receptor (PXR) by small molecules, qHTS assay (AID 1346984). Also: nearly all actives have a fitted effect of over 40% in size. A digest of the protocol:
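HepG2-derived DPX-2 line carrying PXR plus a CYP3A4-promoter luciferase reporter; cells plated 5 hr, compound-exposed 24 hr at 37C. CYP3A4 activity probed with 3uM (final) Luciferin-IPA for 3hr, then luciferase read after One-Glo.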

For assay [5] the target is unchanged. As to the kind of experiment: Human pregnane X receptor (PXR) activation by small molecules, qHTS assay (AID 1346985). Also: nearly all actives have a fitted effect of over 40% in size. Also: potency is read from the fitted curve at half-maximal effect. A digest of the protocol:
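DPX-2 cells (HepG2 co-transfected with a PXR response element and a CYP3A4-promoter luciferase construct) were seeded at 2,000 per well, rested 5 hr at 37C, then exposed to DMSO-dissolved compounds for 24 hr. Activation was read as luciferase luminescence.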
(In general: Quantitative high-throughput screening tests each substance at several concentrations.)

For assay [6], the target named is Cytochrome P450 2D6 (Homo sapiens) (UniProt P10635). As to the kind of experiment: Cytochrome P450 Family 2 Subfamily D Member 6 (CYP2D6) small molecule antagonists: luciferase reporter qHTS assay (AID 1671196). Also: nearly all actives have a fitted effect of over 50% in size. Also: potency is read from the fitted curve at half-maximal effect. As to activity change, negative = inhibition: series mostly up to about 120 µM. The method, boiled down: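 Luminogenic proluciferin substrate, CYP2D6 enzyme; 10 min RT preincubation with compound, NADPH regeneration system added, 1 h RT. Stop/detection reagent, 20 min RT, luminescence read (RLU). Signal proportional to CYP activity.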
Sequence of Cytochrome P450 2D6 (Homo sapiens) (P10635 whole entry, looked up): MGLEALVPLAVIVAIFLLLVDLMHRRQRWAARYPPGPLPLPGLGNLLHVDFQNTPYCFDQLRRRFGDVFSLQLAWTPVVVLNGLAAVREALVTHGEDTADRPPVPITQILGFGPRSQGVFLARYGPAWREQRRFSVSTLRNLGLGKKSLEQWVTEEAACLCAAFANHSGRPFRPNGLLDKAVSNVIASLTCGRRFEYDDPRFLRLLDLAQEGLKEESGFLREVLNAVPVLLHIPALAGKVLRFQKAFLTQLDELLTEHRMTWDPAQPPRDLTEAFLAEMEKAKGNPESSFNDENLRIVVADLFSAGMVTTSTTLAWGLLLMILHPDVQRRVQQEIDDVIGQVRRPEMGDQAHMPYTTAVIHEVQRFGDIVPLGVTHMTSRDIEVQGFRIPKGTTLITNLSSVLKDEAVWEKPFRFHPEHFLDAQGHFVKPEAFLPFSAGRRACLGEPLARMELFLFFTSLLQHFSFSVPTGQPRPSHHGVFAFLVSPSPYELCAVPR
A general note: Reporter assays use an easily measured gene product as a stand-in for the process of interest.

Assay [7] deals with Cytochrome P450 2C19 (Homo sapiens) (UniProt P33261). As to the kind of experiment: Cytochrome P450 Family 2 Subfamily C Member 19 (CYP2C19) small molecule antagonists: luciferase reporter qHTS assay (AID 1671197). Also: nearly all actives have a fitted effect of over 65% in size. Also: potency is read from the fitted curve at half-maximal effect. As to activity change, negative = inhibition: series mostly up to about 120 µM. A digest of the protocol:
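Light output is proportional to CYP2C19 activity: proluciferin substrate is converted to luciferin, then detected by a luciferin detection reagent that also stops the 1 h, 37C NADPH-driven reaction. Ketoconazole serves as positive control.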

Assay [8] has as its target Cytochrome P450 3A4 (Homo sapiens) (UniProt P08684). The assay is described as follows: Cytochrome P450 Family 3 Subfamily A Member 4 (CYP3A4) small molecule antagonists: luciferase reporter qHTS assay (AID 1671201). Also: nearly all actives have a fitted effect of over 50% in size. Also: potency is read from the fitted curve at half-maximal effect. As to activity change, negative = inhibition: series mostly up to about 120 µM. The method, boiled down:
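Luminescent readout (RLU) proportional to CYP3A4 activity, from luciferin generated off a proluciferin substrate. Enzyme–substrate mix plus compound 10 min at room temp, NADPH regeneration 1 h, detection reagent 20 min.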

Assay [9] in a line: Caspase-3/7 induction in HepG2 cells by small molecules, qHTS cell viability counter screen (AID 1346981). Also: nearly all actives have a fitted effect of over 30% in size. Also: potency is read from the fitted curve at half-maximal effect. As to activity change, negative = cytotoxicity: series mostly up to about 92 µM. The method, boiled down:
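Fluorescence read-out of live-cell protease activity (CellTiter-Fluor) after 1 hr with reagent. This was measured in the same wells as the caspase-3/7 luminescence, on HepG2 cells exposed to DMSO-dissolved compounds for 16 hr at 37 C.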

Assay [10] concerns the target Voltage-gated inwardly rectifying potassium channel KCNH2 (Homo sapiens) (UniProt Q12809). As to the kind of experiment: Human Ether-a-go-go-Related Gene (hERG) channel small molecule antagonists: fluorescence cell-based qHTS assay (AID 1671200). Also: nearly all actives have a fitted effect of over 50% in size. Also: potency is read from the fitted curve at half-maximal effect.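 As to activity change, negative = inhibition: hERG-expressing U2OS cells given a thallium stimulus after FluxOR II dye loading; series mostly up to about 77 µM.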 The method, boiled down:
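Read-out: thallium influx as a surrogate for potassium, tracked as fluorescence (480 nm ex/540 nm em) every second for 2 min after Stimulus Buffer addition in dye-loaded hERG-U2OS cells.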
For orientation: hERG is a cardiac potassium channel; its block is linked to QT prolongation.

In assay [11] the target is Cytochrome P450 2C9 (Homo sapiens) (UniProt P11712). As to the kind of experiment: Cytochrome P450 Family 2 Subfamily C Member 9 (CYP2C9) small molecule antagonists: luciferase reporter qHTS assay (AID 1671198). Also: nearly all actives have a fitted effect of over 50% in size. Also: potency is read from the fitted curve at half-maximal effect. As to activity change, negative = inhibition: series mostly up to about 120 µM. A digest of the protocol: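 P450-Glo proluciferin substrate with CYP2C9 enzyme; 10 min RT preincubation, then NADPH regeneration 1 h at 37C; luciferin detection reagent 20 min RT, luminescence in relative luminescence units.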
Sequence of Cytochrome P450 2C9 (Homo sapiens) (P11712 whole entry, looked up): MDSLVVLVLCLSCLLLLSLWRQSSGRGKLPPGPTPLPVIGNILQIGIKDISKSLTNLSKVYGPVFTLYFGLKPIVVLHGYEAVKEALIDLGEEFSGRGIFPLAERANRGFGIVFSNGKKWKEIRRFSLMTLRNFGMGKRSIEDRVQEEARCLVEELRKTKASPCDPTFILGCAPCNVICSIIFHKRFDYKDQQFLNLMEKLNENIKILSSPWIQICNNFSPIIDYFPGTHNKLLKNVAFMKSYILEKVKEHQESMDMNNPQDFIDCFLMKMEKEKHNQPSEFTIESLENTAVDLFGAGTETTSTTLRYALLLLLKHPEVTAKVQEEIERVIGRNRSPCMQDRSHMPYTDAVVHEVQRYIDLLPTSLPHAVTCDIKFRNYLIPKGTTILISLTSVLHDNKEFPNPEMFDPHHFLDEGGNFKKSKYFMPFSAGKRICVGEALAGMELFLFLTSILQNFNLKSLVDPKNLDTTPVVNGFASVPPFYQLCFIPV

For assay [12], the target named is Cytochrome P450 1A2 (Homo sapiens) (UniProt P05177). As to the kind of experiment: Cytochrome P450 Family 1 Subfamily A Member 2 (CYP1A2) small molecule antagonists: luciferase reporter qHTS assay (AID 1671199). Also: nearly all actives have a fitted effect of over 50% in size. Also: potency is read from the fitted curve at half-maximal effect. As to activity change, negative = inhibition: series mostly up to about 120 µM. A digest of the protocol: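 Luminescence readout (relative luminescence units) after luciferin detection reagent, 20 min RT. Preceded by 1 h room-temperature CYP1A2 reaction with NADPH regeneration solution following 10 min compound preincubation with enzyme and proluciferin substrate. Furafylline positive control.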
Sequence of Cytochrome P450 1A2 (Homo sapiens) (P05177 whole entry, looked up): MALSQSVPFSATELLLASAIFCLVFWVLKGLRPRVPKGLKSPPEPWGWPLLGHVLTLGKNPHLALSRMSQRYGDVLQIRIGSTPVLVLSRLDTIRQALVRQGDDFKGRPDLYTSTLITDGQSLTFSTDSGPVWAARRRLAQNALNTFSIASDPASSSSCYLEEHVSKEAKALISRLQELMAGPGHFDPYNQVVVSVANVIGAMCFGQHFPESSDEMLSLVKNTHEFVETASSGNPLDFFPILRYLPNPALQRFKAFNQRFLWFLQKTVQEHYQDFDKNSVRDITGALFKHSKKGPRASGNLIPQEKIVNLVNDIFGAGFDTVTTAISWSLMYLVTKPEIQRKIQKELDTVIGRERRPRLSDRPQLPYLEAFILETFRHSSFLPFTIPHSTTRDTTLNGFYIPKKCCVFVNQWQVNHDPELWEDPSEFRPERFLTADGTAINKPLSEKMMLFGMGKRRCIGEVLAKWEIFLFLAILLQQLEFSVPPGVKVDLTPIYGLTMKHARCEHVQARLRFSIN

Unmarked numbers belong to inactive results. Results filed as inconclusive are left out. Activity calls are given as the source filed them. Calls follow the shape of the dose curve; as a rule, active = well fitted curve in the direction sought with a large enough effect in the repeat runs; inconclusive = weak or mixed curves; inactive = no such curve, though single readings can be large; an effect the other way counts as inactive or inconclusive.
% is scaled to controls: 0 for no effect and ±100 for the full control effect.

Sequence of Cytochrome P450 2C19 (Homo sapiens) (P33261 whole entry, looked up): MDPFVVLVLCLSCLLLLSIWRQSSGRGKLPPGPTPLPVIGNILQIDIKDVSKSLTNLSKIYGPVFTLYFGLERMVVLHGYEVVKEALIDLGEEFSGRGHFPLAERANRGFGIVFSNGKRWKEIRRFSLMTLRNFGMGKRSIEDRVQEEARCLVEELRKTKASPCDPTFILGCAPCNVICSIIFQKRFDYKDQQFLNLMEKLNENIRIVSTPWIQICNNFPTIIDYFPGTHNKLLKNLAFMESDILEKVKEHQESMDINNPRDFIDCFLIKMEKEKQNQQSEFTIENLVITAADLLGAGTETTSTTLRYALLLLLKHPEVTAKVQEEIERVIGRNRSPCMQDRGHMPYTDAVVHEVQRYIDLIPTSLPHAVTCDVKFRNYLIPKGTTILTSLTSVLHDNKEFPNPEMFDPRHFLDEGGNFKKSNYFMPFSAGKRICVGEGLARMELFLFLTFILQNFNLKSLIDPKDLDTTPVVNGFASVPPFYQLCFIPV
Sequence of Voltage-gated inwardly rectifying potassium channel KCNH2 (Homo sapiens) (Q12809 whole entry, looked up): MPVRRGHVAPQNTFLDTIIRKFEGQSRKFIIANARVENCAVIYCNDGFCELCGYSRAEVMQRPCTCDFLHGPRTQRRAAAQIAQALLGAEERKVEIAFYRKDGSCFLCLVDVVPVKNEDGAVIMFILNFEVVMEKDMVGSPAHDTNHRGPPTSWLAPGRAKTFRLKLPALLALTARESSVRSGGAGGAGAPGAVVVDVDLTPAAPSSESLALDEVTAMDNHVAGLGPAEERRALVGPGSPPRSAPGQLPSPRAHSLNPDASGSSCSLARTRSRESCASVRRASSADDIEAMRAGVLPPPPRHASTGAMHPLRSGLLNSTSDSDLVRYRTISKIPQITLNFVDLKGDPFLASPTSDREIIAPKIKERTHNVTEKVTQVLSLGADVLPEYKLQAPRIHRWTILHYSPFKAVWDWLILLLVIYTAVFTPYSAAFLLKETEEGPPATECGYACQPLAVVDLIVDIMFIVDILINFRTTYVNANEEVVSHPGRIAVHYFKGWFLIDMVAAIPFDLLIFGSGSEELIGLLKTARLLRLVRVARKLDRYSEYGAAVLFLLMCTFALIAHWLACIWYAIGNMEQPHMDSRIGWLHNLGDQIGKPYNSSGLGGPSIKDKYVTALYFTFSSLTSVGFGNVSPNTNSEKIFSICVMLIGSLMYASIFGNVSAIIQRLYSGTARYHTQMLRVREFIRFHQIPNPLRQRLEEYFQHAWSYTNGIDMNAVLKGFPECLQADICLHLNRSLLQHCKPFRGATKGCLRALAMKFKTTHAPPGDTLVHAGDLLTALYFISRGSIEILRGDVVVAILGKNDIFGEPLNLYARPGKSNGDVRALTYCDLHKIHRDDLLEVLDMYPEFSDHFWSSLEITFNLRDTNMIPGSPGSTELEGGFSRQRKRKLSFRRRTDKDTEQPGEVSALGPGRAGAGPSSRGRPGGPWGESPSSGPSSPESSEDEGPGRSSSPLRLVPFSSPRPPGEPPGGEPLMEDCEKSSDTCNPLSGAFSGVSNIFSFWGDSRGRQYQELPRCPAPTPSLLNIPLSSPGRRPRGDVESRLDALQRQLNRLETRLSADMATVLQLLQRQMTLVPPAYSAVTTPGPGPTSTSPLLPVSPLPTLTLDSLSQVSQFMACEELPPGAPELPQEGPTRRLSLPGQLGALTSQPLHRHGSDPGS
Sequence of Nuclear receptor subfamily 1 group I member 2 (Homo sapiens) (O75469 whole entry, looked up): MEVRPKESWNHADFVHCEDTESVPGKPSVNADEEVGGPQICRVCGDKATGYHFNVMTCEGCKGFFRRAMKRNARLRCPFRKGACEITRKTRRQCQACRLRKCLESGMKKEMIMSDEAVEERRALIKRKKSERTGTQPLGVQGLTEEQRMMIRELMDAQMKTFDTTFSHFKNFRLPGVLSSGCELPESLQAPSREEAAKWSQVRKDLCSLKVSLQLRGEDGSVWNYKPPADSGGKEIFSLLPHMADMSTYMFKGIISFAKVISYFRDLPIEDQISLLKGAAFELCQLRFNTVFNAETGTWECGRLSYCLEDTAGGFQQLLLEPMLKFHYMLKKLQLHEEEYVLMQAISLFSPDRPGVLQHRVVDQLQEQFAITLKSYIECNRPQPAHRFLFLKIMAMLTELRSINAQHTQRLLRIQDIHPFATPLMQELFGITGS
Sequence of Cytochrome P450 3A4 (Homo sapiens) (P08684 whole entry, looked up): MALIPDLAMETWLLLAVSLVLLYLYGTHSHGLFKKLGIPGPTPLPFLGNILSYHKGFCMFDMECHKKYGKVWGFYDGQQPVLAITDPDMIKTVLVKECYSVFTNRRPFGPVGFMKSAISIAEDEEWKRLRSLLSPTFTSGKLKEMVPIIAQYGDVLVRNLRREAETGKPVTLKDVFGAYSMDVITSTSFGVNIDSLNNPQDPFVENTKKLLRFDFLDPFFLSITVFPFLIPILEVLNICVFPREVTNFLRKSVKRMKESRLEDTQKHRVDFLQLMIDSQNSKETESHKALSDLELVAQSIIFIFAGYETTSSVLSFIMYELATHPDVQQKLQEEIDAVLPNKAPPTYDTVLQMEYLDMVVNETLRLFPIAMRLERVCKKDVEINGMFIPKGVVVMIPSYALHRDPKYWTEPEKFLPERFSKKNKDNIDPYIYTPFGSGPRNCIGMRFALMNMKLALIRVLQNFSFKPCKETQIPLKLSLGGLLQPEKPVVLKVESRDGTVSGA

With `COc1cc(/C=C/C(=O)CC(=O)/C=C/c2ccc(O)c(OC)c2)ccc1O`, the Potency result in assay [1], in assay [4] and in assay [5] was “inactive” throughout. In addition, the Potency is 24.5 µM (active) in [2], 35.8 µM (active) in assay [6], 10.1 µM (active) in [7] and 10.1 µM (active) in [8]. In addition, the max activation in [3] is 8.99%.
As to `CCCCCCCCc1ccc(Nc2ccc(CCCCCCCC)cc2)cc1`, the Potency entry in [1], in [9], in assay [2], in assay [6], in assay [10] and in [8] was “inactive” throughout.
`CC(C)(C)C1=CC(=O)C(C(C)(C)C)=CC1=O`: the Potency entry in [1], in assay [9], in [10] and in [8] was “inactive” in each case. Also, the Potency was 18.8 µM (active) in [2], 6.92 µM (active) in assay [7], 15.5 µM (active) in assay [11] and 17.4 µM (active) in assay [12].
Turning to `Cc1cc(F)ccc1-c1cc(N2CC[C@@H](O)[C@H]2CO)ncc1N(C)C(=O)C(C)(C)c1cc(C(F)(F)F)cc(C(F)(F)F)c1`, the Potency in assay [1] is 38 µM (active); in assay [9], 38 µM (active); in assay [2], 17 µM (active); in assay [7], 27.8 µM (active); in assay [11] it was 22.1 µM (active); in [8] it was 3.12 µM (active). Also, in assay [10], the Potency result is “inactive”.
Regarding `CCC(C)(C)c1ccc(CC(C)CN2C[C@@H](C)O[C@@H](C)C2)cc1` (some centres undefined), the Potency result in assay [1], in [2], in assay [4] and in assay [8] was “inactive” throughout. In assay [3], the max activation was -0.729%. Further, the Potency in [6] is 6.92 µM (active); in [7] it was 11 µM (active); in assay [10] it was 9.52 µM (active).
Consider `Cc1cc(Br)ccc1NC(=O)CCl`, for which the Potency result in [1], in [10] and in [8] was “inactive” each time. Besides, the Potency is 61.1 µM (active) in [9], 3.44 µM (active) in [2], 79.6 µM (active) in assay [7] and 39.9 µM (active) in [11].
As to `O=C(CCN1CCC(c2ccccc2)C1)c1ccc2c(c1)OCCO2` (centres undefined), the Potency result in [1], in assay [5] and in assay [8] was “inactive” each time. The Potency in [2] was 13.3 µM (active); in assay [6] it was 2.19 µM (active). In assay [3], the max activation is -4.55%.
Regarding `Cc1ccc2sc3cccc(C)c3c2c1`, the Potency entry in [1], in assay [9], in assay [2], in assay [7], in assay [11] and in assay [10] was “inactive” in each case. The Potency result in assay [8] is “inactive”. In assay [12], the Potency was 2.52 µM (active).
Regarding `COc1cc2ncnc(Nc3cccc(Cl)c3)c2cc1OC`, the caspase-3/7 activation in assay [1] is -2.78% [at 19 µM]. Besides, in assay [9], the activity change, negative = cytotoxicity was -10% [at 19 µM]. Also, the activity change, negative = inhibition in [10] was 7% [at 15.8 µM].
Consider `O=[N+]([O-])c1ccc(O)c2ncccc12`, for which the figures for the Potency in assay [1], in [2] and in assay [11] were 5.96 µM (active), 29.8 µM (active) and 38.9 µM (active), respectively. The max activation in assay [3] was -6.55%. In addition, the Potency result in assay [4], in assay [6], in assay [7], in assay [12] and in assay [10] was “inactive” in each case.
For `C=C1C(CCl)(CCl)C2(Cl)C(Cl)C(Cl)C1(Cl)C2(Cl)Cl` (centres undefined), the Potency in [1] was 48 µM (active); in assay [2], 8.53 µM (active); in assay [3] it was 11.2 µM (active); in assay [5], 15.8 µM (active); in assay [6], 44.3 µM (active); in [7], 1.76 µM (active). Moreover, the Potency in assay [10] was 43.1 µM (active); in assay [8], 0.991 µM (active). Besides, the Potency entry in assay [4] was “inactive”.
`Cc1ccc2nc(-c3ccc(N)cc3)sc2c1S(=O)(=O)O`: the Potency entry in [1], in [9] and in assay [8] was “inactive” in each case. Further, the Potency in assay [2] was 2.69 µM (active); in [7], 22.1 µM (active).
Consider `CCCOC(=O)c1ccc(O)cc1`, for which the Potency entry in assay [1], in assay [5] and in assay [10] was “inactive” in each case. The Potency in assay [2] was 48.6 µM (active). The max activation in assay [3] is -0.262%.
On to `O=c1[nH]cccc1O`, for which the Potency result in [1], in assay [9], in assay [2], in assay [7], in assay [12] and in assay [10] was “inactive” throughout. Besides, the Potency result in assay [8] was “inactive”.
Take `CN1CC[C@H](c2c(O)cc(O)c3c(=O)cc(-c4ccccc4Cl)oc23)[C@H](O)C1`: the Potency in [1] is 0.266 µM (active); in assay [9], 0.335 µM (active); in assay [2], 0.106 µM (active). In addition, the Potency entry in [7], in assay [12] and in assay [8] was “inactive” throughout.
Take `CCN(CC)c1ccc(C=O)cc1`: the Potency result in assay [1], in [9], in assay [6], in assay [11], in assay [10] and in assay [8] was “inactive” each time. Moreover, in [7], the Potency was 15.9 µM (active).
